In PubChem BioAssay AID1159580 (chemical genetic matrix, 2015):
Screen size: about 5,500 compounds; about 2,000 (36%) were called active. Another 18% or so got no clear call; they are omitted. Cut-off read from the data, not from the text of the source: active = normalized growth mostly below about 0.91 (no sharp cut-off); inconclusive = no clear call, values can overlap the other calls; inactive = mostly above about 0.92. Some of the results follow.

Assay: chemical genetic growth profiling, strain panel (AID 1159580);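 note: tested at 20 µM; growth read once vehicle control cultures reached saturation at 30 °C; 1 = growth at the plate median or of vehicle wells; lower values mean less growth of the strain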
Conditions: S. cerevisiae deletion strains, growth OD

Measured: normalized growth

Cc1cn([C@H]2C[C@@H](N=[N+]=[N-])[C@@H](CO)O2)c(=O)[nH]c1=O
inactive: locus YAL040C, strain CLN3, stronger effect = lower value 1 | locus YER002W, strain NOP16, stronger effect = lower value 0.99 | locus YMR307W, strain GAS1, stronger effect = lower value 0.999 | locus YNL128W, strain TEP1, stronger effect = lower value 1.01 | locus YNL175C, strain NOP13, stronger effect = lower value 0.983 | locus YNL197C, strain WHI3, stronger effect = lower value 1 | locus YNL224C, strain SQS1, stronger effect = lower value 0.974 | locus YOR083W, strain WHI5 (second series), stronger effect = lower value 1.02 | locus YPL241C, strain CIN2, stronger effect = lower value 0.995
